DT40 TDP1 no CPT: qHTS for Inhibitors of human tyrosyl-DNA phosphodiesterase 1 (TDP1): qHTS in cells in absence of CPT. DT40 Tdp1-/- hTDP1 cells, no CPT, ATP luminescence, 48 h. hit rate 15% among 420,000. Potency, µM (series often up to 46.2 µM), inactives show at the highest dose activity change, negative = growth inhibition, hits mostly inhibitors. AID 686978, 2013; also: nearly all actives have a fitted effect of over 55% in size
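Luminescent ATP content (CellTiter-Glo) served as the growth readout. Knockout chicken DT40 cells expressing human TDP1 were exposed to compounds without camptothecin for a minimum 48 hr at 37 °C.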
TDP1 cell CPT: qHTS for Inhibitors of human tyrosyl-DNA phosphodiesterase 1 (TDP1): qHTS in cells in presence of CPT. chicken DT40 Tdp1-/-;hTDP1 cells + 20 nM CPT, ATP luminescence, 48 h. Potency, µM (doses to about 46.2 µM), without a hit: at the highest dose activity change, negative = growth inhibition, most hits filed as inhibitors. hit rate 12% among 420,000. AID 686979, 2013; also: nearly all actives have a fitted effect of over 55% in size
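Cell growth measured by CellTiter-Glo luminescence after a minimum 48 h, 37 C compound exposure with 20 nM CPT in Tdp1-knockout DT40 cells stably expressing hTDP1, seeded 400/well; qHTS titration format.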
12-LOX inh: Primary qHTS assay for inhibitors of human arachidonate 12S-lipoxygenase (ALOX12): Round 2. Polyunsaturated fatty acid lipoxygenase ALOX12 (Homo sapiens), P18054. purified 12hLO, xylenol orange hydroperoxide absorbance. Potency, µM (doses to about 108 µM), without a hit: at the top dose activity change, negative = inhibition, usual class: inhibitors. hit rate 1.1% among 580,000
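Purified human 12hLO (150 nM final) in 25 mM Hepes, 0.01% Triton X-100, pH 7.0 was preincubated 15 min at room temperature with compound. Then 40 uM arachidonic acid was added, 30 min. Hydroperoxide was read by Fe-XO absorbance ratio 573/405 nm.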
ELG1 repair inh: qHTS screen for small molecules that inhibit ELG1-dependent DNA repair in human embryonic kidney (HEK293T) cells expressing luciferase-tagged ELG1; hit rate 2.3% among 330,000; HEK293T ELG1-luciferase reporter, luminescence, 16 h; DNA damage induced by 5-fluorouridine; Potency, µM (highest dose often 46.1 µM), for inactives: at the highest dose activity change, negative = inhibition, most hits filed as inhibitors; also: nearly all actives have a fitted effect of over 55% in size
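Luminescence from the luciferase reporter, measured 30 min after ONE-Glo reagent at room temperature, was the read-out. Beforehand, 2,000 cells per well were exposed for 16 hr at 37 °C to 5-fluorouridine together with compound or vehicle.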
RORgamma inh: qHTS for inhibitors of ROR gamma transcriptional activity; Drosophila S2 Gal4-RORgamma UAS-luciferase reporter, 20 h; Potency, µM (highest dose often 53.6 µM), inactives show at the top dose activity change, negative = inhibition, actives largely listed as inhibitors; hit rate 5.4% among 310,000; AID 2551, 2010; also: nearly all actives have a fitted effect of over 60% in size
Target sequence (P51450 whole entry, looked up, the tested form may be a part): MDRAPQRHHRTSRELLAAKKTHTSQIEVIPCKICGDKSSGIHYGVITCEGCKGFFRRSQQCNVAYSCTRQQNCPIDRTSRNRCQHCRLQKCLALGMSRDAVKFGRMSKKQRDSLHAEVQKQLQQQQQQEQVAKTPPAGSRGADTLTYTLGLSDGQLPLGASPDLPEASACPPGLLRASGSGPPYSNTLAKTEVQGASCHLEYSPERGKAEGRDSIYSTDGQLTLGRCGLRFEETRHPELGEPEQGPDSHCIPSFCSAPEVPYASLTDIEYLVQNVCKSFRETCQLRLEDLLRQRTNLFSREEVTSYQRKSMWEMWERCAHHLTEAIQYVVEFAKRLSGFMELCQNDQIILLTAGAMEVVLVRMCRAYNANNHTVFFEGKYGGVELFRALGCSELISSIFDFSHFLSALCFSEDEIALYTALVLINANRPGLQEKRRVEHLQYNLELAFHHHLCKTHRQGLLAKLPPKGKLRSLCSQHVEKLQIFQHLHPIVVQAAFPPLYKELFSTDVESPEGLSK
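Drosophila S2 cells stably expressing Gal4-DBD/mouse RORγ fusion under metallothionein promoter plus UAS-luciferase; compound 1 h, then 700 uM CuSO4 induction for 20 h at ambient temperature; inhibition read as reduced luminescence.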
VP16 counter: VP16 counterscreen qHTS for inhibitors of ROR gamma transcriptional activity; Drosophila S2 Gal4-VP16 UAS-luciferase, luminescence, 20 h; Potency, µM (highest dose often 53.6 µM), inactives show top-dose activity, negative = inhibition, usual class: inhibitors; hit rate 3.5% among 310,000;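 also: Gal4-VP16 expression switched on by copper sulfate through the metallothionein promoter; nearly all actives have a fitted effect of over 50% in size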
* hit, by the source's call; i = inactive; u = inconclusive; x = no result given; [ ] = dose if it differs, or a comment. An excerpt weighted towards active compounds, which were near 15% of everything screened. Calls follow the shape of the dose curve; as a rule, active = well fitted curve in the direction sought with a large enough effect; inconclusive = small, poorly fitted or top-dose-only effect, or another doubt; inactive = no such curve, though single readings can be large; an effect the other way counts as inactive or inconclusive. % is scaled to controls: 0 for no effect and ±100 for the full control effect; potency is read from the fitted curve at half-maximal effect.

SMILES	DT40 TDP1 no CPT	TDP1 cell CPT	12-LOX inh	ELG1 repair inh	RORgamma inh	VP16 counter
O=C(Nc1cccc(C(=O)OCc2cc(=O)n3c4c(sc3n2)CCCC4)c1)c1ccc(Cl)cc1	-20.5%	u	u	x	x	x
CCN1CCN(Cc2ccc(NC(=O)c3cc(NC(=O)C4=NN(c5ccccc5)C(=O)C4)cc(OC)c3)cc2C(F)(F)F)CC1	u	u	u	u	6.8%	4.1%
Cc1ccc(CNC(=O)N2CC(n3cc(C(=O)NCC4CC4)nn3)C2)cc1	x	x	10.7%	x	x	x
Cc1c(Cl)cn2c(=O)cc(CN(C)Cc3nc4ccccc4c(=O)[nH]3)nc2c1Cl	x	x	x	-21.9%	17.8µM*	-10.6%
COc1ccc(NC(=O)c2cnc(SC)nc2C(F)(F)F)cc1OC	x	x	-16.6%	x	x	x
COc1ccc(-c2csc(-c3c(N)c(C(=O)c4ccccc4)n4ccccc34)n2)cc1OC	2.31µM*	4.11µM*	-23.9%	x	x	x
COc1cc(/C=C/C(=O)c2ccc(Br)cc2)cc(OC)c1	x	x	-18.6%	x	x	x
CCOc1ccc2c(=O)c(Oc3ccc(C(=O)OC)cc3)c(C(F)(F)F)oc2c1	x	x	43.9%	x	x	x
CC(=O)Nc1ccc(NC(=O)CC2C(=O)NCCN2C(=O)CN2CCN(CCO)CC2)cc1 (configuration not stated)	x	x	-29.6%	x	x	x
CCn1c(=O)c(C(=O)NCCc2ccc(Cl)cc2)c(O)c2ccccc21	u	u	0.2%	-15.0%	u	-18.6%
O=C(Cc1ccc(F)cc1)N1CCC(c2nn(Cc3ccccc3)c(=O)[nH]2)CC1	x	x	40.6%	x	x	x
Cc1cc(N2CCOCC2)n2ncc(-c3ccccc3)c2n1	u	u	0.0%	u	u	12.6µM*
COc1ccc(N(C)S(=O)(=O)c2cccc(C(=O)Nc3ccc(N4CCOCC4)cc3)c2)cc1	23.1µM*	18.4µM*	-19.6%	u	x	x
CCN(CC)S(=O)(=O)c1cc(C(=O)Oc2cccc(-c3cnc4ccccc4n3)c2)ccc1Br	18.4µM*	u	i	u	18.8%	-5.3%
O=C1CO[C@H]2CCN(Cc3cccnc3)CC[C@@H]2N1Cc1ccccc1	x	x	-21.5%[176 µM]	x	x	x
Cc1cc(NC(=O)c2cc(-c3cccnc3)nc3c(C)c(C)ccc23)no1	16.4µM*	u	16.4%	23.1µM*	u	-26.1%
COc1ccc2c(CNCCc3cccs3)c(C(=O)O)n(Cc3cccc(F)c3)c2c1	u	u	-28.7%	x	x	x
O=C1CSC(=S)N1N=Cc1c(O)ccc2ccccc12	13µM*	20.6µM*	11.2µM*	x	x	x
O=C(NCc1ccc(F)cc1)c1ccccc1-c1ncc(-c2ccccc2)o1	x	x	12.4%	x	x	x
CCNc1c(NC(=O)c2cccc(OC)c2)c(=O)oc2ccccc12	x	x	-3.7%	x	x	x
CC(c1cccs1)N(C)Cc1ccccc1 (configuration not stated)	x	x	41.3%[365 µM]	x	x	x
CCN(CC)C(=O)NC(c1ccc(C)c(F)c1)C(Cl)(Cl)Cl (configuration not stated)	16.4µM*	16.4µM*	u	-11.6%	-4.1%[10 µM]	2.0%
COc1cc2ccnc(C=NO)c2cc1OC	20.6µM*	20.6µM*	26.5%	x	x	x
COc1ccc(/C=N/NC(=O)COc2ccc3ccccc3c2)c(C(=O)O)c1OC	u	16.4µM*	10.2%	17.7%	-0.4%	-9.3%
Cn1ccnc1CNC(=O)C[C@@H]1C[C@H]2O[C@H](CNC(=O)NC3CCCCC3)[C@@H](O)[C@H]2O1	x	x	20.8%	x	x	x
SMILES	DT40 TDP1 no CPT	TDP1 cell CPT	12-LOX inh	ELG1 repair inh	RORgamma inh	VP16 counter
Cn1cc(CN2CCOCCNC(=O)CC2)c2ccccc21	x	x	125.1%	x	x	x
Cc1noc([C@@H]2CN(S(=O)(=O)c3ccc(Cl)s3)C[C@H]2C(N)=O)n1	x	x	3.8%	x	x	x
Cc1cc(C)n(CCNC(=O)c2cc(COc3ccc(F)cc3Cl)on2)n1	u	u	-11.3%	-28.4%	u	0.0%
CCCn1nc2cc(C(=O)NCc3ccc(C)cc3)ccc2c1OC	-26.6%	u	-8.0%	-5.2%	14.6%	-1.6%
COc1cccc(NC(=S)NCc2ccc(F)cc2)c1	0.5%	7.3%	u	6.8%	u	7.08µM*
COc1cccc(S(=O)(=O)N2CCC(Cc3nncn3C)C2)c1 (configuration not stated)	x	x	28.4%	x	x	x
O=C(Nc1ccccc1)c1ccc(-c2ccccc2C(F)(F)F)o1	20.6µM*	u	u	u	u	17.1%
O=C(Cn1c(=O)n(-c2ccccc2)c(=O)c2sc3ccccc3c21)N1CCCC1	-12.2%	-23.6%	-15.8%	x	x	x
COC(=O)c1ccc(NC(=S)N2CCN(Cc3cccc(C)c3)CC2)cc1	-11.1%	-3.1%	-8.1%	-19.4%	11.2µM*	u
Cc1ccc(C(=O)O)cc1NC(=O)c1ccco1	x	x	-23.0%	x	x	x
O=C(O)CNc1nc(-c2ccccc2)nc2c1oc1ccccc12	16.8%	-12.3%	-0.6%	3.5%	10.6%	-1.2%
O=C(COc1ccc2c(-c3ccccc3)cc(=O)oc2c1)NCCN1CCOCC1	-13.6%	u	16.3%	-4.1%	0.0%	-4.3%
CCOc1ccccc1NC(=O)c1nn(C)c(=O)c2ccccc12	x	x	-10.7%	x	x	x
CCN1CCN(CCNC(=O)CSc2ncnc3c2sc2cccc(F)c23)CC1	x	x	10.5%	x	x	x
CCCCn1nc(C(=O)Nc2ccc(C)cc2Br)c2ccccc2c1=O	x	x	11.0%	x	x	x
